Source: PubChem BioAssay (National Center for Advancing Translational Sciences (NCATS))
A selection: hits, their analogues and other compounds. The true share with any hit is near 2.1%.
TDP43 rescue – rescues yeast growth from TDP-43 toxicity. TDP-43 expressing yeast growth rescue, BacTiter-Glo, 24 h. Potency, µM (doses to about 46.1 µM), for the others: at the top dose growth rescue (activation), usual class: activators. 1.8% of 410,000 active; further: % of control where 0% means no effect; nearly all actives have a fitted effect of over 50% in size
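Galactose-induced TDP-43 yeast, OD600=0.02, compound pinned; 24 hr, 30 deg C; BacTiter-Glo luminescence for growth. Inhibitors of TDP-43 toxicity read as activators.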
Abeta rescue – restores growth of yeast expressing A-beta42 peptide; 0.063% of 410,000 active; yeast expressing A-beta42, growth rescue, OD600, 48 h; response scale: 0% DMSO, 100% iron-clioquinol control; Potency, µM (titrated, usually from 46.1 µM), most hits filed as activators; further: nearly all actives have a fitted effect of over 55% in size
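Yeast growth medium received pinned compounds, then yeast cells expressing toxic A-beta were added; plates incubated at 30 C for 48 hr. Growth read as absorbance at 600 nm, normalized to DMSO and equimolar FeCl3 plus clioquinol controls.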
aSyn rescue – alpha-synuclein toxicity inhibition in yeast | AID 652106 | Potency, µM (doses to about 46.1 µM), for the others: at the highest dose growth rescue (activation), actives largely listed as activators | 0.14% of 370,000 active | Yeast expressing alpha-synuclein, growth rescue, BacTiter-Glo, 24 h; further: % of control where 0% means no effect; nearly all actives have a fitted effect of over 65% in size
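Rescue of yeast growth: cells expressing toxic alpha-synuclein, induced in galactose at OD600 0.02, incubated with compound 24 h at 30 C. ATP luminescence quantified growth; inhibitors of toxicity appear as activators.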
FUS yeast rescue – suppressors of FUS proteinopathy in yeast. AID 1347120. 0.24% of 390,000 active. Potency, µM (series often up to 76.6 µM), actives largely listed as activators. S. cerevisiae FUS-expressing, growth rescue, OD600, 24 h;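 further: plate controls were DMSO vehicle for no effect and reference control for full effect; nearly all actives have a fitted effect of over 55% in size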
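FUS-expressing yeast, raffinose-pregrown, induced in 2% galactose minimal medium at OD 0.005; compounds in a dilution series, 24hr at 30C. Growth restoration read as absorbance at 600 nm. CP55940 positive control, DMSO negative.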
* marks the source's active call; other numbers are inactive results; i = inactive; ? = inconclusive; · = no result given; [ ] = dose if it differs, or a comment. The call rests on the fitted dose curve; in most records, active means well fitted curve in the direction sought with a large enough effect; inconclusive means small, poorly fitted or top-dose-only effect, or another doubt; inactive means no such curve, though single readings can be large; an effect the other way counts as inactive or inconclusive. Potency means the concentration at half of the fitted maximal effect.

SMILES | TDP43 rescue | Abeta rescue | aSyn rescue | FUS yeast rescue
COc1ccc2nc(NC(C)=O)sc2c1 | 21% | i | -6% | i
CCOC(=O)Cn1c2ccc(C)cc2c2nc(C)sc21 | 16µM* | i | -8% | i
COc1ccc2c(CC(=O)Nc3nc(C)cs3)coc2c1 | 13µM* | i | -17% | i
O=C(CCn1ccc2ccccc21)NC1CCCc2ccccc21 (stereo unspecified) | 18µM* | i[9.22 µM] | 9% | i
Cc1cc(Nc2ccc(C)c(Cl)c2)n2nc(-c3ccccc3)nc2n1 | 9% | i | · | i
C#CCOCCOCCOCCNc1nc(N2CCN(C(=O)CCCCCCCCCCNC(=O)[C@@H](CCSC)n3cc(CCO)nn3)CC2)nc(N2CCN(C(=O)CCCCCCCCCCNC(=O)[C@H](CCCN=C(N)N)n3cc(C[C@@H](C)CC)nn3)CC2)n1 | -1% | i | -50% | 10µM*
Cc1cccc(Nc2ncnc3c2cnn3C)c1 | ? | i | -9% | i
N/C(=N\OC(=O)c1cccs1)c1ccc(Cl)cc1 | -28% | i | -54% | i
COc1cc(NC(=O)c2cc(C)on2)cc(C(=O)Nc2cccc(C(F)(F)F)c2)c1 | 13µM* | i | 1% | i
OCCNc1ncnc2c1ncn2[C@H]1CN(Cc2cccs2)C[C@@H](CO)O1 | 14% | i | -3% | i
O=C(COC(=O)c1ccco1)c1ccc(S(=O)(=O)N2CCCCC2)cc1 | -8% | i | 2% | i
O=C(Nc1cc(Sc2ccccn2)cc([N+](=O)[O-])c1)c1cccc(F)c1 | 22µM* | i | 3% | ·
Cn1cc(-c2ccc(C(=O)NCc3cccc(Cl)c3)c3occc23)cn1 | 5% | i | 1% | i
O=C(COc1ccc(F)cc1)Nc1nc(-c2ccccn2)cs1 | -54% | i | -20% | i
CCC(Sc1nc(=O)cc(N)n1CCc1ccccc1)C(=O)Nc1cc(C)on1 (stereo unspecified) | 0% | i | 2% | i
CCCCc1ccc(NC(=O)COCC)cc1 | 0% | i | -1% | i
CC1CCc2c(c3ccccc3n2C(=O)CCl)C1 (stereo unspecified) | 2.8µM* | i | -13% | i
CN1CCSc2ccc(C(=O)NCc3cccc(Br)c3)cc21 | 16µM* | i | 5% | i
CN1CCC(N(C)C(=O)c2sc3cc(F)ccc3c2Cl)CC1 | 6% | i | -6% | i
CCN(CC)C(=S)SCC(=O)Nc1ccc(F)cc1 | 14µM* | i | 8% | i
CCOc1ccc(CCNC(=O)c2ccc3c(c2)N(Cc2ccccc2)C(=O)c2ccccc2S3=O)cc1OCC (stereo unspecified) | 18% | i | · | 25µM*
O=C(COC(=O)/C=C/c1ccccc1Cl)Nc1cccnc1Cl | ? | i | 2% | i
Fc1ccc(N/N=C2/CCSc3sccc32)c(F)c1 | 0% | i | 7% | i
CN(C)c1ccc(CC2C(=O)Nc3ccccc32)cc1 (stereo unspecified) | 11% | i | 6% | i
COc1ccccc1CC(=O)NN1C(=O)NC2(CCC(C)CC2)C1=O (stereo unspecified) | -5% | i | 2% | i
SMILES | TDP43 rescue | Abeta rescue | aSyn rescue | FUS yeast rescue
O=C(COC(=O)c1nc(Cl)ccc1Cl)NCc1ccc(Cl)cc1 | 18µM* | i | 5% | i
Cc1c(NS(=O)(=O)c2ccc3c(c2)OCCO3)cccc1-c1nc2cccnc2s1 | 35µM* | i | ? | i
COc1ccccc1-c1cc(C(F)(F)F)nc(N2CCOCC2)n1 | 22µM* | i | -27% | i
O=C1Nc2ccc(I)cc2C1=Cc1cc(Br)c(O)c(Br)c1 | · | · | 3.2µM* | ·
S=c1[nH]c2ccccc2n2c(=S)[nH]nc12 | ? | i | -4% | i
COC(=O)[C@]12C[C@H](CC(=O)NCC34CC5CC(CC(C5)C3)C4)C(=O)N(Cc3cccc4ccccc34)C1=C[C@H](C1CCCC1)O[C@@H]2C | · | · | · | i
CC(=O)Nc1nnc(-c2ccc3c(c2)CCCC3)o1 | 32µM* | i | -10% | i
CC(=O)Nc1ccc(NC(=O)C2(C)Cc3c(-c4cccc(C(F)(F)F)c4)ccnc3O2)cc1 (stereo unspecified) | 18% | i | 24% | i
CC(=O)N1CCN(c2ccc(Nc3ncnc4c3oc3ccccc34)cc2)CC1 | -15% | i | -7% | i
COc1ccc2c(C)cc(SCn3nnc4ccccc4c3=O)nc2c1 | 7% | i | 3.5µM* | i
COc1ccc([N+](=O)[O-])cc1NC1CCCCC1 | 20µM* | i | -20% | i
CC(C)c1ccc(N(C)C(=O)Cc2c(C(=O)O)n(C)c3ccccc23)cc1 | 28µM* | i | 10% | i
CCOc1ccc(N2C(=O)CC(Sc3n[nH]c(-c4ccccc4)n3)C2=O)cc1 (stereo unspecified) | 3.5µM* | i | -54% | i
CC1(C(=O)NS(=O)(=O)c2ccc(Cl)cc2)CCN1C(=O)C1(c2ccc(Cl)cc2)CCC1 (stereo unspecified) | 20µM* | i | -28% | ?
COCCOC(=O)C1=C(C)NC(=O)NC1c1ccco1 (stereo unspecified) | 15% | i | -1% | i
CCOC(=O)/C(C#N)=C1/SC(CC)C(=O)N1c1ccc(Br)cc1 (stereo unspecified) | -14% | i | 1% | ?
Cc1ccc(C2OC(=O)c3ccccc32)cc1 (stereo unspecified) | 35µM* | i | 2% | ·
Cc1cc2oc(C(=O)NCc3ccc4c(c3)OCO4)c(C)c2cc1C | 0% | i | 3% | i
Cc1ccc(C2=NN(C(=O)CCl)C(c3cccs3)C2)o1 (stereo unspecified) | 20µM* | i | 1% | i
Cc1c(CCNC(=O)Cc2ccccc2)sc2nc(-c3ccc(F)cc3)nn12 | 10µM* | i | · | i
Cc1cc(S(=O)(=O)Nc2c(NC3CCCCC3)c3ccccc3oc2=O)ccc1F | 6% | · | 7% | i
COc1ccccc1N1CCN(C(=O)c2oc3cc(C)c(C)cc3c2C)CC1 | -12% | i | -1% | i
COc1cccc(C2CC(c3c(-c4ccccc4)c4cc(Cl)ccc4[nH]c3=O)=NN2S(C)(=O)=O)c1OC (stereo unspecified) | -2% | i | 14% | 35µM*
Cc1nc2c(F)c(F)c(C(F)(F)F)c(F)c2[nH]1 | -53% | i | -30% | i
CCc1ccccc1Nc1nc2ccccc2n2cnnc12 | 13µM* | i | · | i
COc1cccc(Cn2c(N)c(C#N)c3nc4ccccc4nc32)c1OC | -10% | i | 0% | i
Cc1cccc(N2CCN(S(=O)(=O)c3ccc4c(c3)CC(C)N4C(=O)C3CC3)CC2)c1C (stereo unspecified) | 5% | · | 9% | i
C/C(=N/NC(N)=S)c1cc2ccc(O)cc2oc1=O | 20% | 11µM* | -6% | i
